Experiment [1] in a line: AP1 Signaling Pathway (AID 357). Note: % is set by controls: 0 for no effect and ±100 for the full control effect. The settings on record: ME-180 (cervical carcinoma) AP-1-bla reporter, EGF-induced, beta-lactamase ratio, 5 h. A digest of the protocol:
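ME-180 cells with beta-lactamase reporter under AP-1 response element, stimulated with EC50 EGF; compounds tested in titration series, 5 h at 37 °C. CCF4 substrate added 2.5 h at room temperature; 460/530 nm emission ratio gave %activity and AC50.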

For experiment [2], the target named is Cytochrome P450 1A2 (Homo sapiens) (UniProt P05177). The experiment in a line: p450-cyp1a2 (AID 410; calls by dose curve; note: potency is the fitted concentration of half-maximal effect;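 for activity change, negative = inhibition: -100% = full effect of reference inhibitor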). Summed up:
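Read-out is luminescence from luciferin produced by CYP1A2 demethylation of Luciferin-ME (100uM, at Km). Detection reagent stopped the 60 min NADPH-dependent reaction; signals were normalized to 57 uM furafylline.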

The nature of experiment [3]: NFAT Signaling Pathway (AID 444).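 Note: carbachol stimulus at about its EC50 of 1 µM final; % is set by controls: 0 for no effect and ±100 for the full control effect.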 The settings on record: Jurkat NFAT-bla M1, carbachol, beta-lactamase ratio, 5 h. A digest of the protocol:
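Jurkat cells carrying an NFAT-driven β-lactamase reporter and co-transfected muscarinic M1 receptor were treated with compound plus carbachol (1 uM final, an EC50 level) for 5 h at 37 °C. CCF4 loading followed for 1 h at RT; 460/530 nm ratio gave %activity.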

The nature of experiment [4]: Stat Signaling Pathway (AID 446).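 Note: ME-180 cervical cancer cells given 40 pM IL-6 alongside compound; SIE-controlled beta-lactamase reporter measured as 460/530 nm FRET emission ratio; % is set by controls: 0 for no effect and ±100 for the full control effect.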 A digest of the protocol:
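FRET read-out (405 nm excitation, 460/530 nm emission) of a beta-lactamase reporter under a STAT-inducible element in ME-180 cervical carcinoma cells. Cells with compound receive 40 pM IL-6 for 5 h. Values are normalised to AC90 stimulation and AC90 JAK-inhibitor controls.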

Experiment [5] addresses Mitogen-activated protein kinase 10 (Mus musculus) (UniProt Q61831). The experiment can be described thus: JNK3 AlphaScreen Assay (AID 530).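 Note: kinase came from lysate of stimulated human HepG2 cells; signal reports phosphorylation of biotinylated GST-cJun 1-79 at Ser73 with 10 µM ATP; % is set by controls: 0 for no effect and ±100 for the full control effect.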 Summed up: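 Biotinylated GST-cJun(1-79) served as substrate for JNK3 in HepG2 lysates stimulated with IL-1beta and TNF-alpha. ATP was 10 uM final, pH 7.6. Ser73 phosphorylation was quantified by AlphaScreen (680 nm excitation).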
(In general: Bead proximity is the source of the signal in Alpha formats.)

Experiment [6] deals with Glucocorticoid receptor (Homo sapiens) (UniProt P04150). The experiment in a line: GR-GFP Redistribution (AID 450;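 active = compounds whose dose series gives a full or clear partial fitted curve of increased nuclear translocation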; note: potency is the fitted concentration of half-maximal effect). The settings on record: U2OS GR-GFP nuclear translocation, laser cytometry, 2 h.
Sequence of Glucocorticoid receptor (Homo sapiens) (P04150 whole entry, looked up): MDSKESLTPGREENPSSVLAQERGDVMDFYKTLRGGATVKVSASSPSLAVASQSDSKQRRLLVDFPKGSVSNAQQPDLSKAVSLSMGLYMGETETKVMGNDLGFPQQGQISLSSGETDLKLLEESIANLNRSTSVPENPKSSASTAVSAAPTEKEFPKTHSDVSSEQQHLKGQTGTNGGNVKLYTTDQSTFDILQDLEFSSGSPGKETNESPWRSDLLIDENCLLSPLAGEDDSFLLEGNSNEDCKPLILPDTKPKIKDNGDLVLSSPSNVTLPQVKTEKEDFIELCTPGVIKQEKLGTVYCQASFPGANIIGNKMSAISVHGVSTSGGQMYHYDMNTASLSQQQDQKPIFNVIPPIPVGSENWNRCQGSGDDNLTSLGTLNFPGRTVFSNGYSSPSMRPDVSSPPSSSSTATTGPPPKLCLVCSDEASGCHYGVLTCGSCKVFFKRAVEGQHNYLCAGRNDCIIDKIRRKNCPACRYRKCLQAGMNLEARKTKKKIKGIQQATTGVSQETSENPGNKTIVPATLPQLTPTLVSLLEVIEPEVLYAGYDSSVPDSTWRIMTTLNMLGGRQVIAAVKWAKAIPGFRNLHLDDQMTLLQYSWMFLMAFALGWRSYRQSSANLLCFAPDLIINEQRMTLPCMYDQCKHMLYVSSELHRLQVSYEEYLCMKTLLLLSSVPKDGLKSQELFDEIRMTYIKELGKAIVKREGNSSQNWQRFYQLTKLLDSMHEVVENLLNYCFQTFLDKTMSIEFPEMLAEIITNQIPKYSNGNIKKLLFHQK
Experiment [7] has the same target. The experiment can be described thus: GR-EFC Redistribution (AID 451; calls by dose curve; note: potency is the fitted concentration of half-maximal effect). As to conditions: CHO-K1 GR-EFC translocation, beta-gal luminescence, 2 h. A digest of the protocol:
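CHO-K1 cells stably expressing nuclear-localized β-gal enzyme acceptor and GR fused C-terminally to the enzyme donor fragment; ligand-driven nuclear translocation restores β-gal by complementation. Compounds titrated up to 46 uM final, 2 h at 37 °C; luminescence read.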

Experiment [8] deals with Lysosomal acid glucosylceramidase (Homo sapiens) (UniProt P04062). The experiment in a line: Glucocerebrosidase-p2 (AID 348; in the data active = potency below about 10 µM; note: potency is the fitted concentration of half-maximal effect). The settings on record: purified GBA, blue fluorogenic substrate, 40 min. A digest of the protocol: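 Normal human glucocerebrosidase (0.2 nM) with blue fluorogenic substrate (80 uM final) in citrate/phosphate pH 5.9 with 10mM sodium taurocholate, 0.01% tween-20; 40 min RT, NaOH/glycine stop; fluorescence Ex 365/Em 440; AC50 from a titration from 0.6 nM upwards.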
Sequence of Lysosomal acid glucosylceramidase (Homo sapiens) (P04062 whole entry, looked up): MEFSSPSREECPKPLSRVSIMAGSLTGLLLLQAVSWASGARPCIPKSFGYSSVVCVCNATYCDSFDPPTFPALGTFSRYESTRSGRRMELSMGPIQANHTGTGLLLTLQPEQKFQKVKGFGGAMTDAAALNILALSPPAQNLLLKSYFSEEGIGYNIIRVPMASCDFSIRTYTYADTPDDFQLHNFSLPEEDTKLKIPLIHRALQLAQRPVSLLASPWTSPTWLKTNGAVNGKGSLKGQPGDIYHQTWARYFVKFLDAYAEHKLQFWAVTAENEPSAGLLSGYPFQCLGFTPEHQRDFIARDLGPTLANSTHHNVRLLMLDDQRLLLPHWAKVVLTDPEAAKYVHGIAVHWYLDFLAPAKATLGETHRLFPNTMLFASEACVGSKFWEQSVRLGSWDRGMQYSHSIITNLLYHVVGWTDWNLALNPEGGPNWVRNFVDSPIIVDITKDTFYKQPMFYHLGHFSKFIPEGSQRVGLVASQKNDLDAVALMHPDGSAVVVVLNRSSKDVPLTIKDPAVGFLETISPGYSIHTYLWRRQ

Setting [9] is: at 17.2 µM (top of the series) unless noted.

Where “and” joins values, the source holds several entries; their conditions need not be identical. Equal entries are not always repeated. Values without a mark were called inactive. Records with an inconclusive call do not appear. Calls of active or inactive are those of the source. Unless noted, calls come from the whole dose curve; as a rule, active = well fitted curve in either direction with a large enough effect (not every such curve was filed as active); inconclusive = small, poorly fitted or top-dose-only effect, or another doubt; inactive = flat fitted curve, though single readings scatter.

Sequence of Cytochrome P450 1A2 (Homo sapiens) (P05177 whole entry, looked up): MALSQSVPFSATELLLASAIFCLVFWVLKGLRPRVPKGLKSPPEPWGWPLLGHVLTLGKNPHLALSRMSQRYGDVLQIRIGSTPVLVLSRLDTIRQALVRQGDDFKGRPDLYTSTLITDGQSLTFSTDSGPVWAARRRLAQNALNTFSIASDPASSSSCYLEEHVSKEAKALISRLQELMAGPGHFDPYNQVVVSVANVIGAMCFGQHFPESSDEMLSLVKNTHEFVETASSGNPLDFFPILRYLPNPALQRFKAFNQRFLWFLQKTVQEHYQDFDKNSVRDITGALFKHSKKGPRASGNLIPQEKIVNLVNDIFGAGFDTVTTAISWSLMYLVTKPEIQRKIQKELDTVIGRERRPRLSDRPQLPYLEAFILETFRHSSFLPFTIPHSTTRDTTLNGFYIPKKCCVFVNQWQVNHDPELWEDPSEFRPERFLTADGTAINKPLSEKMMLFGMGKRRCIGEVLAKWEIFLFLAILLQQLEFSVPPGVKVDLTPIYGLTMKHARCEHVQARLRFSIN

For the compound `C[N+](C)(C)CCO`, the activity change, negative = inhibition in experiment [1] (setting [9]) was 0.911% [at 38 µM]; in experiment [3] (at 38 µM (top of the series)), 2.35%. Also, in experiment [2], the Potency entry was “inactive”. The outcome in experiment [4] and in experiment [5] was inactive.
In the case of `CCCCCC(=O)O[C@]1(C(C)=O)CC[C@H]2[C@@H]3CCC4=CC(=O)CC[C@]4(C)[C@H]3CC[C@@]21C`, in experiment [1] (setting [9]), the activity change, negative = inhibition is -2.44%. For the same compound, in experiment [4], the compound was classed as inactive. In addition, the Potency in experiment [6] was 0.00527 µM (active).
`CN(C(=O)C(Cl)Cl)c1ccc(OC(=O)c2ccco2)cc1`: the activity change, negative = inhibition in experiment [1] (setting [9]) is 4.41% and 1.4%; in experiment [3] (at 17.2 µM (top of the series)) it was 3.31% and -29.1%. Also, the Potency entry in experiment [2] was “inactive”. Moreover, the call in experiment [4] and in experiment [5] was inactive. The Potency in experiment [6] and in experiment [7] was more than 20.6 µM each time.
`CC(=O)OCC[N+](C)(C)C`: the figures for the activity change, negative = inhibition in experiment [1] (setting [9]) and in experiment [3] (at 17.2 µM (top of the series)) were -2.55% and 122% [activator] (active), respectively. Further, the compound was classed as inactive in experiment [4]. Further, in experiment [6], the Potency was more than 20.6 µM.
On to `Cc1ncc(CO)c(CO)c1O`, for which the activity change, negative = inhibition in experiment [1] (setting [9]) is -2.02%. In experiment [2], the Potency entry is “inactive”. Besides, the compound was called inactive in experiment [4] and in experiment [5].
With `CCOC(=O)NNc1nncc2ccccc12`, the activity change, negative = inhibition in experiment [1] (setting [9]) is -6.72%; in experiment [3] (at 17.2 µM (top of the series)), 1.79%. In addition, the Potency was 5.01 µM (active) in experiment [2], more than 20.6 µM in experiment [6] and more than 20.6 µM in experiment [7]. The outcome in experiment [4] and in experiment [5] was inactive.
With `OC(CCCN1CCCCC1)(c1ccccc1)c1ccccc1`, the activity change, negative = inhibition in experiment [1] (setting [9]) was 26.6%. In addition, in experiment [2], the Potency result is “inactive”. The call in experiment [4] and in experiment [5] was inactive.
For `O=C(CCCCC(=O)Nc1c(I)cc(I)c(C(=O)O)c1I)Nc1c(I)cc(I)c(C(=O)O)c1I`, the activity change, negative = inhibition was 2.09% in experiment [1] (setting [9]) and 0.68% in experiment [3] (at 17.2 µM (top of the series)). In addition, in experiment [2], the Potency entry is “inactive”. The compound was called inactive in experiment [4] and in experiment [5]. For the same compound, the Potency in experiment [6] and in experiment [7] was more than 20.6 µM each time.
As for `CN(C)c1cc2c(Nc3ccc4c(cnn4Cc4ccccc4)c3)ncnc2cn1`, the activity change, negative = inhibition in experiment [1] (setting [9]) is -107% [at 38 µM] (active). Further, the results for the Potency in experiment [2], in experiment [6] and in experiment [7] were 7.94 µM (active), more than 46 µM and more than 46 µM, respectively. In experiment [5], the call was inactive.
For `CN1CCCN(C(c2ccccc2)c2ccc(Cl)cc2)CC1` (stereo unspecified), the activity change, negative = inhibition in experiment [1] (setting [9]) is 14.9%; in experiment [3] (at 17.2 µM (top of the series)) it was -95.8% (active). Besides, in experiment [4], the call was inactive. Further, the Potency in experiment [6] was 6.11 µM (active).
As to `CC(NCCC(c1ccccc1)c1ccccc1)c1ccccc1` (stereo unspecified), the activity change, negative = inhibition in experiment [1] (setting [9]) is 12.2%. Further, in experiment [4], the outcome was inactive. Also, the Potency in experiment [6] was more than 20.6 µM.
Regarding `NC(N)=NCCCCN=C(N)N`, the activity change, negative = inhibition in experiment [1] (at 17.2 µM (top of the series)) is 10.4%; in experiment [1] (at 38 µM (top of the series)), -0.239%; in experiment [3] (at 17.2 µM (top of the series)), 8.46%; in experiment [3] (at 38 µM (top of the series)), -22%. Moreover, the compound was classed as inactive in experiment [4] and in experiment [5]. The Potency in experiment [6] is > 46 µM and > 20.6 µM; in experiment [7] it was > 46 µM and > 20.6 µM.
As to `C[C@]12CCC(=O)C=C1CC[C@@H]1[C@@H]2[C@@H](O)C[C@@]2(C)[C@H]1CC[C@]2(O)C(=O)COC(=O)CCC(=O)O`, the activity change, negative = inhibition in experiment [1] (setting [9]) was -1.32% and 11.9%; in experiment [3] (at 17.2 µM (top of the series)) it was 10.9%. Moreover, the result in experiment [4] was inactive. In experiment [6], the Potency was 44.2 nM (active) and 599 nM (active).
As to `C[C@H]1C[C@@H]2[C@H]([C@@H](O)C[C@@]3(C)[C@H]2CC[C@]3(O)C(=O)CO)[C@@]2(C)C=CC(=O)C=C12`, the activity change, negative = inhibition was 4.57% in experiment [1] (setting [9]) and 17.5% in experiment [3] (at 17.2 µM (top of the series)). In experiment [4], the compound was called inactive.
Regarding `CCCC(=O)O[C@]1(C(=O)CCl)[C@@H](C)C[C@H]2[C@@H]3CCC4=CC(=O)C=C[C@]4(C)[C@@]3(F)C(=O)C[C@@]21C`, the activity change, negative = inhibition in experiment [1] (setting [9]) was 2.19%. The call in experiment [4] was inactive. Also, in experiment [6], the Potency is < 5.9e-06 µM (active).
For `CCN(CC)CCOc1ccc(/C(=C(\Cl)c2ccccc2)c2ccccc2)cc1`, the activity change, negative = inhibition in experiment [1] (setting [9]) is 9.05%; in experiment [3] (at 17.2 µM (top of the series)), -12.4%. Further, the results for the Potency in experiment [2], in experiment [6] and in experiment [7] were 12.6 µM (active), more than 20.6 µM and more than 20.6 µM, respectively. Further, the call in experiment [4] and in experiment [5] was inactive.
As for `O=C(O)/C=C(\CC(=O)O)C(=O)O`, in experiment [8], the Potency was more than 11.4 µM. In addition, the results for the activity change, negative = inhibition in experiment [1] (setting [9]), in experiment [3] (at 7.69 µM (top of the series)) and in experiment [5] were 3.65% [at 7.69 µM], 26.4% and 4.55% [at 11.4 µM], respectively. In addition, the Potency result in experiment [2] was “inactive”. Also, the result in experiment [4] was inactive.
For `Brc1ccc([C@H]2CN3CCSC3=N2)cc1`, the values for the activity change, negative = inhibition in experiment [1] (setting [9]) and in experiment [3] (at 38 µM (top of the series)) were 10.4% [at 38 µM] and -10.1%, respectively. The Potency is 15.8 µM (active) in experiment [2], more than 46 µM in experiment [6] and more than 46 µM in experiment [7]. Further, the result in experiment [4] and in experiment [5] was inactive.
For the compound `CC1(C)O[C@@H]2C[C@H]3[C@@H]4CCC5=CC(=O)C=C[C@]5(C)[C@@]4(F)[C@@H](O)C[C@]3(C)[C@]2(C(=O)CO)O1`, the activity change, negative = inhibition in experiment [1] (setting [9]) was 4.43%. Moreover, the outcome in experiment [4] was inactive. In addition, the Potency in experiment [6] is 0.00313 µM (active).
Take `OCCOCCN1CCN(C(c2ccccc2)c2ccc(Cl)cc2)CC1` (stereo unspecified): in experiment [1] (setting [9]), the activity change, negative = inhibition is 3.37%. The compound was classed as inactive in experiment [4].

(Values after PubChem BioAssay (NCATS).)
